± gives the standard deviation of the averaged measurements.
Columns and labels:
DLD1 [1] = experiment: cell viability (CellTiter-Glo) relative to plate median (fraction of plate median); higher = more viable cells; conditions: 5 µM; treatment time 24 h; reporter: 7TFP
Method in brief: (§1)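 Stable lentiviral TCF/Wnt firefly luciferase reporters (7TFP or TCF4/Wnt) were present in the colorectal cancer cell lines used. These cells received library compounds at a final 5 µM for 24 h, and parallel plates were read for firefly luciferase or CellTiterGlo luminescence. Each well was normalised to the plate median, and the value reported is the mean of two independent replicates.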

HCT116 = experiment: as above; conditions: 5 µM; treatment time 24 h; reporter: TCF4/Wnt
Method in brief: as §1

SW480 [2] = experiment: as above; conditions: 5 µM; treatment time 24 h; reporter: 7TFP
Method in brief: as §1

DLD1 [3] = experiment: TCF/Wnt firefly luciferase reporter signal relative to plate median (fraction of plate median); higher = higher Wnt reporter signal; conditions: 5 µM; treatment time 24 h; reporter: 7TFP
Method in brief: as §1

SW480 [4] = experiment: as above; conditions: 5 µM; treatment time 24 h; reporter: 7TFP
Method in brief: as §1

NC(=O)C[S+]([O-])C(c1ccccc1)c1ccccc1 (stereo not given)
cell viability (DLD1 [1]): 0.952 ± 0.12
cell viability (HCT116): 1.1 ± 0.05
cell viability (SW480 [2]): 1.02 ± 0.014
TCF/Wnt firefly luciferase reporter signal (DLD1 [3]): 1.08 ± 0.064
TCF/Wnt firefly luciferase reporter signal (SW480 [4]): 1.02 ± 0.014

C=CCC1(C(C)CCC)C(=O)NC(=S)NC1=O (stereo not given)
cell viability (DLD1 [1]): 1.03 ± 0.076
cell viability (HCT116): 1.18 ± 0.23
cell viability (SW480 [2]): 0.951 ± 0.0028
TCF/Wnt firefly luciferase reporter signal (DLD1 [3]): 1.02 ± 0.035
TCF/Wnt firefly luciferase reporter signal (SW480 [4]): 0.794 ± 0.011

O=C1C=C2C=C[C@@H]3C[C@@]2(O1)[C@H]1CCCCN31
cell viability (DLD1 [1]): 1.1 ± 0.057
cell viability (HCT116): 1.11 ± 0.064
cell viability (SW480 [2]): 1.02 ± 0.063
TCF/Wnt firefly luciferase reporter signal (DLD1 [3]): 1.01 ± 0.023
TCF/Wnt firefly luciferase reporter signal (SW480 [4]): 0.988 ± 0.013

CN1C(=O)CCS(=O)(=O)C1c1ccc(Cl)cc1 (stereo not given)
cell viability (DLD1 [1]): 1.01 ± 0.033
cell viability (HCT116): 1.02 ± 0.014
cell viability (SW480 [2]): 0.946 ± 0.15
TCF/Wnt firefly luciferase reporter signal (DLD1 [3]): 0.984 ± 0.023
TCF/Wnt firefly luciferase reporter signal (SW480 [4]): 1.04 ± 0.093

COc1cc(OC)c2c(c1)O[C@H](c1ccc(OC)c(OC)c1)[C@@H](O)C2
cell viability (DLD1 [1]): 0.924 ± 0.071
cell viability (HCT116): 0.955 ± 0.047
cell viability (SW480 [2]): 0.973 ± 0.096
TCF/Wnt firefly luciferase reporter signal (DLD1 [3]): 0.952 ± 0.023
TCF/Wnt firefly luciferase reporter signal (SW480 [4]): 1.01 ± 0.014

O=C(O)c1cccc2nc3ccccc3nc12 [1-Phenazinecarboxylic acid]
cell viability (DLD1 [1]): 1.12 ± 0.16
cell viability (HCT116): 1.05
cell viability (SW480 [2]): 1.32 ± 0.11
TCF/Wnt firefly luciferase reporter signal (DLD1 [3]): 0.986 ± 0.091
TCF/Wnt firefly luciferase reporter signal (SW480 [4]): 1.03 ± 0.12

NCCc1c[nH]c2ccccc12
cell viability (DLD1 [1]): 0.991 ± 0.041
cell viability (HCT116): 1.03 ± 0.16
cell viability (SW480 [2]): 0.952 ± 0.061
TCF/Wnt firefly luciferase reporter signal (DLD1 [3]): 0.988 ± 0.045
TCF/Wnt firefly luciferase reporter signal (SW480 [4]): 1.03 ± 0.021

COP(=S)(OC)SCn1nnc2ccccc2c1=O
cell viability (DLD1 [1]): 0.983 ± 0.02
cell viability (HCT116): 0.939 ± 0.049
cell viability (SW480 [2]): 0.955 ± 0.0071
TCF/Wnt firefly luciferase reporter signal (DLD1 [3]): 0.991 ± 0.13
TCF/Wnt firefly luciferase reporter signal (SW480 [4]): 0.903 ± 0.14

CC1=CCCC2C1(C)CCC(C)C2(C)CC/C(C)=C/Cn1c[n+](C)c2c(N)ncnc21 (stereo not given) [AGELASINE (stereochemistry of diterpene unknown)]
cell viability (DLD1 [1]): 1.02 ± 0.14
cell viability (HCT116): 1.06 ± 0.071
cell viability (SW480 [2]): 0.94 ± 0.015
TCF/Wnt firefly luciferase reporter signal (DLD1 [3]): 1.18 ± 0.092
TCF/Wnt firefly luciferase reporter signal (SW480 [4]): 1.07 ± 0.078

Cc1ccc(/N=C/N(C)/C=N/c2ccc(C)cc2C)c(C)c1
cell viability (DLD1 [1]): 1.01 ± 0.021
cell viability (HCT116): 0.988 ± 0.074
cell viability (SW480 [2]): 0.975 ± 0.036
TCF/Wnt firefly luciferase reporter signal (DLD1 [3]): 1.1 ± 0.057
TCF/Wnt firefly luciferase reporter signal (SW480 [4]): 0.927 ± 0.12

C=C(C)[C@H]1Cc2c(ccc3c(=O)c4c(oc23)COc2cc(OC)c(OC)cc2-4)O1
cell viability (DLD1 [1]): 1.07 ± 0.12
cell viability (HCT116): 1 ± 0.041
cell viability (SW480 [2]): 1.12 ± 0.2
TCF/Wnt firefly luciferase reporter signal (DLD1 [3]): 1.04 ± 0.099
TCF/Wnt firefly luciferase reporter signal (SW480 [4]): 0.919 ± 0.13

c1cc2c(cc1[C@H]1OC[C@H]3[C@@H]1CO[C@H]3c1ccc3c(c1)OCO3)OCO2
cell viability (DLD1 [1]): 1.03 ± 0.014
cell viability (HCT116): 1.03 ± 0.13
cell viability (SW480 [2]): 0.952 ± 0.068
TCF/Wnt firefly luciferase reporter signal (DLD1 [3]): 1.09 ± 0.064
TCF/Wnt firefly luciferase reporter signal (SW480 [4]): 0.932 ± 0.21

COc1cc2c(c(OC)c1OC)-c1ccc(OC)c(=O)cc1[C@@H](NC(C)=O)CC2
cell viability (DLD1 [1]): 1.1 ± 0.057
cell viability (HCT116): 0.636 ± 0.016
cell viability (SW480 [2]): 1.22 ± 0.099
TCF/Wnt firefly luciferase reporter signal (DLD1 [3]): 0.77 ± 0.22
TCF/Wnt firefly luciferase reporter signal (SW480 [4]): 0.802 ± 0.13

CCn1cc(C(=O)O)c(=O)c2cc3c(cc21)OCO3
cell viability (DLD1 [1]): 0.96 ± 0.016
cell viability (HCT116): 0.949 ± 0.031
cell viability (SW480 [2]): 0.847 ± 0.27
TCF/Wnt firefly luciferase reporter signal (DLD1 [3]): 0.893 ± 0.058
TCF/Wnt firefly luciferase reporter signal (SW480 [4]): 1 ± 0.11

COc1c2c(c(CC=C(C)C)c3oc(=O)c(-c4ccc(O)cc4)c(O)c13)OC(C)(C)C=C2
cell viability (DLD1 [1]): 0.9495 ± 0.0021
cell viability (HCT116): 0.985 ± 0.064
cell viability (SW480 [2]): 1.01 ± 0.035
TCF/Wnt firefly luciferase reporter signal (DLD1 [3]): 0.969 ± 0.016
TCF/Wnt firefly luciferase reporter signal (SW480 [4]): 0.985 ± 0.012

Nc1ncn[nH]1
cell viability (DLD1 [1]): 0.973 ± 0.067
cell viability (HCT116): 1.09 ± 0.11
cell viability (SW480 [2]): 1 ± 0.029
TCF/Wnt firefly luciferase reporter signal (DLD1 [3]): 0.957 ± 0.089
TCF/Wnt firefly luciferase reporter signal (SW480 [4]): 0.978 ± 0.012

C=C[C@@H]1C2=CCOC(=O)C2=CO[C@H]1O[C@@H]1O[C@H](CO)[C@@H](O)[C@H](O)[C@H]1O
cell viability (DLD1 [1]): 0.971 ± 0.098
cell viability (HCT116): 0.9495 ± 0.0078
cell viability (SW480 [2]): 1.03
TCF/Wnt firefly luciferase reporter signal (DLD1 [3]): 0.923 ± 0.12
TCF/Wnt firefly luciferase reporter signal (SW480 [4]): 0.926 ± 0.034

COP(=O)(OC)OC=C(Cl)Cl
cell viability (DLD1 [1]): 1.05 ± 0.014
cell viability (HCT116): 0.94 ± 0.099
cell viability (SW480 [2]): 0.994 ± 0.037
TCF/Wnt firefly luciferase reporter signal (DLD1 [3]): 1.04 ± 0.18
TCF/Wnt firefly luciferase reporter signal (SW480 [4]): 1.03 ± 0.028

CC(C)=CCC[C@]1(C)C=Cc2c(O)c3c(c(CC=C(C)C)c2O1)O[C@]12C(=C[C@@H]4C[C@H]1C(C)(C)O[C@@]2(C/C=C(/C)C(N)=O)C4=O)C3=O
cell viability (DLD1 [1]): 0.976 ± 0.049
cell viability (HCT116): 0.9335 ± 0.00071
cell viability (SW480 [2]): 1.03 ± 0.021
TCF/Wnt firefly luciferase reporter signal (DLD1 [3]): 0.947 ± 0.011
TCF/Wnt firefly luciferase reporter signal (SW480 [4]): 0.895 ± 0.1

COc1cc2c(cc1-c1cc3cc4ccoc4cc3oc1=O)OCO2
cell viability (DLD1 [1]): 0.964 ± 0.03
cell viability (HCT116): 0.949 ± 0.054
cell viability (SW480 [2]): 0.93 ± 0.059
TCF/Wnt firefly luciferase reporter signal (DLD1 [3]): 0.973 ± 0.017
TCF/Wnt firefly luciferase reporter signal (SW480 [4]): 0.9445 ± 0.0021

CCCCCCCCCCCCOC(=O)[C@H]1OC(=O)[C@H](O)[C@H]1C(=O)OO [Cinatrin C1]
cell viability (DLD1 [1]): 1.03 ± 0.11
cell viability (HCT116): 1.02 ± 0.033
cell viability (SW480 [2]): 0.995 ± 0.035
TCF/Wnt firefly luciferase reporter signal (DLD1 [3]): 0.905 ± 0.054
TCF/Wnt firefly luciferase reporter signal (SW480 [4]): 0.977 ± 0.033

COc1cc([C@@H]2c3cc4c(cc3[C@H](O)[C@H]3COC(=O)[C@H]23)OCO4)cc(OC)c1OC
cell viability (DLD1 [1]): 0.903 ± 0.091
cell viability (HCT116): 0.552 ± 0.075
cell viability (SW480 [2]): 0.95 ± 0.14
TCF/Wnt firefly luciferase reporter signal (DLD1 [3]): 0.831 ± 0.34
TCF/Wnt firefly luciferase reporter signal (SW480 [4]): 0.783 ± 0.061

C[N+]1(C)CCCC(OC(=O)C(O)(c2ccccc2)c2ccccc2)C1 (stereo not given)
cell viability (DLD1 [1]): 0.965 ± 0.036
cell viability (HCT116): 0.936 ± 0.063
cell viability (SW480 [2]): 1.01 ± 0.014
TCF/Wnt firefly luciferase reporter signal (DLD1 [3]): 1.05 ± 0.014
TCF/Wnt firefly luciferase reporter signal (SW480 [4]): 0.957 ± 0.043

CC1=C2C(=CO[C@H](C)[C@H]2C)C(O)=C(C(=O)O)C1=O
cell viability (DLD1 [1]): 0.939 ± 0.076
cell viability (HCT116): 1 ± 0.022
cell viability (SW480 [2]): 0.923 ± 0.027
TCF/Wnt firefly luciferase reporter signal (DLD1 [3]): 0.861 ± 0.13
TCF/Wnt firefly luciferase reporter signal (SW480 [4]): 0.9055 ± 0.0035

c1ccc(/N=N/c2ccccc2)cc1
cell viability (DLD1 [1]): 1.03 ± 0.021
cell viability (HCT116): 0.981 ± 0.027
cell viability (SW480 [2]): 1.04 ± 0.028
TCF/Wnt firefly luciferase reporter signal (DLD1 [3]): 1.04 ± 0.088
TCF/Wnt firefly luciferase reporter signal (SW480 [4]): 0.986 ± 0.091

COc1cc2c(cc1OC)[C@@H]1C(=O)c3ccc4c(c3O[C@@H]1CO2)CC(C(C)C)O4 (stereo not given in full)
cell viability (DLD1 [1]): 0.963 ± 0.11
cell viability (HCT116): 0.685 ± 0.14
cell viability (SW480 [2]): 0.9715 ± 0.0092
TCF/Wnt firefly luciferase reporter signal (DLD1 [3]): 0.84 ± 0.0042
TCF/Wnt firefly luciferase reporter signal (SW480 [4]): 0.842

CON1C(=O)[C@H]2NC(=O)[C@]13Oc1cc(O)c(Cl)cc1[C@@H]3SS2 [Aspirochlorine]
cell viability (DLD1 [1]): 0.736 ± 0.087
cell viability (HCT116): 0.918 ± 0.017
cell viability (SW480 [2]): 0.841 ± 0.026
TCF/Wnt firefly luciferase reporter signal (DLD1 [3]): 0.981 ± 0.28
TCF/Wnt firefly luciferase reporter signal (SW480 [4]): 1 ± 0.035

CCCCOC(=O)c1ccccc1C(=O)OCCCC
cell viability (DLD1 [1]): 0.944 ± 0.044
cell viability (HCT116): 0.98 ± 0.013
cell viability (SW480 [2]): 0.96 ± 0.071
TCF/Wnt firefly luciferase reporter signal (DLD1 [3]): 0.847 ± 0.16
TCF/Wnt firefly luciferase reporter signal (SW480 [4]): 0.939 ± 0.03
